This is an account of results in PubChem BioAssay.

Assay [1] is described as follows: antimalarial activity against Dd2 strain (AID 2302;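 active = growth inhibition above 50% at the single 2 µM test dose, taken to imply half-maximal potency below 2 µM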;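 also: 0% = DMSO untreated growth and 100% = chloroquine plus artemisinin killed control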). The conditions noted are these: P. falciparum Dd2 in RBCs, LDH growth readout, 72 h; at 2 µM; hits give high values.
Assay [2] in a line: human hepatoma cell viability loss – ATP luminescence, cytotoxicity control for P. falciparum antimalarial project, primary screen (AID 2303;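 active = inhibition above 50%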;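 also: 0% = DMSO wells and 100% = digitonin-killed cells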). The conditions noted are these: HepG2 viability, 24-48 h, at 10 µM, hits give high values.
Assay [3] deals with L-lactate dehydrogenase (Plasmodium falciparum (isolate CDC / Honduras)) (UniProt Q27743). The experiment in a line: PfLDH activity inhibition – cell lysate, 3D7 strain, counter-screen for P. falciparum growth inhibition project (AID 2304).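 Also: 0% = vehicle and 100% = reference inhibitor.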 The conditions noted are these: P. falciparum 3D7 crude extract, LDH APAD/NBT absorbance; at 2 µM; hits give high values. In general terms: A counterscreen serves to expose hits that act by an unwanted route or on another target.

Assay [4] in a line: inhibition of 3D7 malaria parasite growth – strain 3D7 (AID 2306).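 Also: 0% = DMSO wells and 100% = chloroquine plus artemisinin control wells.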 The conditions noted are these: P. falciparum 3D7 erythrocytic growth, LDH absorbance, 72 h; at 2 µM; hits give high values.
For assay [5], the target named is Calcium-dependent protein kinase 1 (Plasmodium falciparum (isolate 3D7)) (UniProt P62344). The experiment in a line: PfCDPK1 kinase inhibitors, biochemical, TCAMS library (AID 1159585; cut-off not given, nearly all actives have IC50 up to about 0.98 µM;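 also: inhibitors leave more ATP so luminescence rises with inhibition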). The conditions noted are these: recombinant PfCDPK1, Kinase-Glo ATP depletion luminescence. In general terms: In Kinase-Glo more light means more ATP remaining.
Assay [6] deals with Plasmodium falciparum protein kinase 6 (PK6, PF3D7_1337100) (UniProt Q8IDW1). Put plainly: PfPK6 kinase inhibitors, biochemical, TCAMS library (AID 1159586). The conditions noted are these: recombinant PfPK6, Kinase-Glo ATP depletion luminescence.
Assay [7] deals with Protein kinase 7 (PK7), Plasmodium falciparum 3D7 (PF3D7_0213400) (UniProt Q7YTF7). Put plainly: inhibition of Plasmodium PK7 catalytic activity – biochemical, TCAMS antimalarial set, Kinase-Glo luminescence (AID 1159587). Conditions: recombinant PfPK7, Kinase-Glo ATP depletion luminescence.
For assay [8], the target named is Calcium-dependent protein kinase 4 (Plasmodium falciparum (isolate 3D7)) (UniProt Q8IBS5). The experiment in a line: PfCDPK4 kinase inhibitors, biochemical, TCAMS library (AID 1159588; cut-off not given, nearly all actives have IC50 up to about 0.91 µM). Conditions: recombinant PfCDPK4, Kinase-Glo ATP depletion luminescence.

A number with no mark means an inactive call. For some of these results: Potency and affinity values are given separately. Active and inactive are the calls of the source. Unless noted, no rule for the calls is given here.

Sequence of Calcium-dependent protein kinase 4 (Plasmodium falciparum (isolate 3D7)) (Q8IBS5 whole entry, looked up): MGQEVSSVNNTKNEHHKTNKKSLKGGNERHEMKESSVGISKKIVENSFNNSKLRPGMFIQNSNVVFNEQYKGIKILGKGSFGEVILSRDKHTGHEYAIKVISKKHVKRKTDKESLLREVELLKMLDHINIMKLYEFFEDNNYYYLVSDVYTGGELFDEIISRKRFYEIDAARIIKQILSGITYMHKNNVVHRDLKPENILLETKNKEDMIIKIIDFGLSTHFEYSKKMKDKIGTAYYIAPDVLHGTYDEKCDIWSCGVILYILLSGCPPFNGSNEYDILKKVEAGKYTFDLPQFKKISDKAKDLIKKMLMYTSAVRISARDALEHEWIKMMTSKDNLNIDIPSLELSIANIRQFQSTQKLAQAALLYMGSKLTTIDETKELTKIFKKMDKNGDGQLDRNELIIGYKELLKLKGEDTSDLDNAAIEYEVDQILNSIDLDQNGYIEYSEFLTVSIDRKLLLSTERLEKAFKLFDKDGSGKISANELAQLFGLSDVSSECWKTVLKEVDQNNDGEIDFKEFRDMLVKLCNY
Sequence of L-lactate dehydrogenase (Plasmodium falciparum (isolate CDC / Honduras)) (Q27743 whole entry, looked up): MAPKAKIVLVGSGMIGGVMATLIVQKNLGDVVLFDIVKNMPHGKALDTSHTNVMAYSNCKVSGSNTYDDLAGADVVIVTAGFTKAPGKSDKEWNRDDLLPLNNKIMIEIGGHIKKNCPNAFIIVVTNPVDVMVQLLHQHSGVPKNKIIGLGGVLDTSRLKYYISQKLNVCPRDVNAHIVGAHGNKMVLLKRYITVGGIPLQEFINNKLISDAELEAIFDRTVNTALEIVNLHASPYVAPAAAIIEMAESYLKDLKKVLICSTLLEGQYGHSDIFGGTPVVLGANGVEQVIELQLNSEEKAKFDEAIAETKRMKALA
Sequence of Protein kinase 7 (PK7), Plasmodium falciparum 3D7 (PF3D7_0213400) (Q7YTF7 1-343): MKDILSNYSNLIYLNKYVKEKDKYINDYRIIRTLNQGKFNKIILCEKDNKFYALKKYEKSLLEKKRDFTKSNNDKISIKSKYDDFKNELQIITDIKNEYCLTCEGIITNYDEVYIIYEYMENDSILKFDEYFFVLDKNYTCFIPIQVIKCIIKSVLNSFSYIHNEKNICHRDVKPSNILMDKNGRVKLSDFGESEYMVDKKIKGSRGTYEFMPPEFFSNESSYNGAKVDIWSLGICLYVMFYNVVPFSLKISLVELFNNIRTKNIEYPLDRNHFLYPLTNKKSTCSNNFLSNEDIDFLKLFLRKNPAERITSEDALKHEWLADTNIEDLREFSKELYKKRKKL
Sequence of Calcium-dependent protein kinase 1 (Plasmodium falciparum (isolate 3D7)) (P62344 whole entry, looked up): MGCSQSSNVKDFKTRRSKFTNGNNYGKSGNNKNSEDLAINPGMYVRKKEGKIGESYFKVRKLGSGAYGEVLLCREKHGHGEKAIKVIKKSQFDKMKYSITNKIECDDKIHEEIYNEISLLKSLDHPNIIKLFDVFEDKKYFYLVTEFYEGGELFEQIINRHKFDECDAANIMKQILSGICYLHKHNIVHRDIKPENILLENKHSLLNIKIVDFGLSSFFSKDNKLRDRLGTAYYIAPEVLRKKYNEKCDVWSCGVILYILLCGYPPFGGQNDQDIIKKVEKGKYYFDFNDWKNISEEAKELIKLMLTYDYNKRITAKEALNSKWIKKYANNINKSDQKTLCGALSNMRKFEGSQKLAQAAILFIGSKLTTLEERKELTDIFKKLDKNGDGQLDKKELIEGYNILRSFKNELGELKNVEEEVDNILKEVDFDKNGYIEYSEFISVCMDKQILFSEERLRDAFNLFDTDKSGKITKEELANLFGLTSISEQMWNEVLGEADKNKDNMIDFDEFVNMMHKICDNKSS
Sequence of Plasmodium falciparum protein kinase 6 (PK6, PF3D7_1337100) (Q8IDW1 1-305): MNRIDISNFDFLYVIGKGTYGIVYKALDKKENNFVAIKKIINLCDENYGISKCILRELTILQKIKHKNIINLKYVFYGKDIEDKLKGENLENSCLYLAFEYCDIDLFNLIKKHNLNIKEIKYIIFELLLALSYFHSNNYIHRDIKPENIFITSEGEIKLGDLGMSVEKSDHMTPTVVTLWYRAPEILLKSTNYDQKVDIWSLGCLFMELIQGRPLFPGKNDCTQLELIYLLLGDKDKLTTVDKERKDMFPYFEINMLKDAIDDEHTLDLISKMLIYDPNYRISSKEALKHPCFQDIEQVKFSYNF

Regarding `CC(C)N1CCC(N(Cc2ccc(-c3ccc(Cl)cc3)cc2)C(=O)Cn2c(CCc3cccc(F)c3F)cc(=O)c3ccccc32)CC1`, the growth inhibition in assay [1] was 73% (active); in assay [4], 96% (active). The inhibition is 62% (active) in assay [2] and 4% in assay [3]. The outcome in assay [5], in assay [6], in assay [7] and in assay [8] was inactive.
In the case of `COc1ccc(CC(=O)Nc2ccc(Nc3nc(C)cc(N4CCCC4)n3)cc2)cc1`, the values for the growth inhibition in assay [1] and in assay [4] were 65% (active) and 101% (active), respectively. Also, the results for the inhibition in assay [2] and in assay [3] were 56% (active) and -1%, respectively. Further, the result in assay [5], in assay [6], in assay [7] and in assay [8] was inactive.
Take `COc1c(C2CCN(CCCCNC(=O)c3ccc(-c4ccc(C#N)cc4)cc3)CC2)cc(Cl)c2c1CCCC2`: the growth inhibition was 59% (active) in assay [1] and 93% (active) in assay [4]. Also, the results for the inhibition in assay [2] and in assay [3] were 45% and 0%, respectively. The outcome in assay [5], in assay [6], in assay [7] and in assay [8] was inactive.
With `O=[N+]([O-])c1ccc(Nc2nc(NCc3ccccc3)nc(NN=Cc3ccccc3[N+](=O)[O-])n2)cc1`, the growth inhibition is 99% (active) in assay [1] and 101% (active) in assay [4]. The inhibition in assay [2] was 18%; in assay [3], -9%. Further, the result in assay [5], in assay [6], in assay [7] and in assay [8] was inactive.
Turning to `Cc1cc(N(C)CCCN(C)C)nc(Nc2ccc(Br)cc2)n1`, the growth inhibition in assay [1] is 84% (active); in assay [4], 100% (active). In addition, the inhibition in assay [2] is 4%; in assay [3], 1%. For the same compound, the outcome in assay [5], in assay [6], in assay [7] and in assay [8] was inactive.
Consider `O=C(/C=C/c1ccc(Cl)c(Cl)c1)N1CCC(CCN2CCc3[nH]c4ccccc4c3C2)CC1`, for which the growth inhibition in assay [1] is -1%; in assay [4] it was 96% (active). Further, the inhibition in assay [2] is 22%; in assay [3], -3%. Moreover, the result in assay [5], in assay [6], in assay [7] and in assay [8] was inactive.
In the case of `Cc1cc(N(C)CCCN(C)C)nc(Nc2ccc(Cl)cc2)n1`, the values for the growth inhibition in assay [1] and in assay [4] were 79% (active) and 101% (active), respectively. Further, the results for the inhibition in assay [2] and in assay [3] were 7% and 5%, respectively. Further, the result in assay [5], in assay [6], in assay [7] and in assay [8] was inactive.
Consider `COc1ccc2nccc([C@@H](O)CN3CCC(NCc4ccc5cccc(O)c5n4)CC3)c2n1`, for which the growth inhibition is 13% in assay [1] and 94% (active) in assay [4]. Also, the inhibition is 8% in assay [2] and 2% in assay [3]. For the same compound, the result in assay [5], in assay [6], in assay [7] and in assay [8] was inactive.
As to `CCOc1ccc(CCC(=O)O)cc1OCC`, the growth inhibition is -3% in assay [1] and 94% (active) in assay [4]. In addition, the inhibition was 60% (active) in assay [2] and 6% in assay [3]. The result in assay [5], in assay [6], in assay [7] and in assay [8] was inactive.
For `COc1ccc2cc(C=NNc3nc4ccccc4[nH]3)c(Cl)nc2c1`, the growth inhibition in assay [1] is 90% (active); in assay [4] it was 100% (active). For the same compound, the inhibition in assay [2] was 2%; in assay [3], -2%. Moreover, the result in assay [5], in assay [6], in assay [7] and in assay [8] was inactive.
For the compound `O=C(Nc1cccc(-c2ccc(-c3nc4ccccc4[nH]3)s2)c1)c1ccncc1`, the values for the growth inhibition in assay [1] and in assay [4] were 29% and 92% (active), respectively. Further, the inhibition in assay [2] is 67% (active); in assay [3] it was -9%. Also, the outcome in assay [5], in assay [6], in assay [7] and in assay [8] was inactive.
Take `CCc1cn(CCCOC)c2ccc(C(=O)N[C@@H](Cc3ccccc3)[C@H](O)CNCc3cccc(C(F)(F)F)c3)cc12`: the growth inhibition in assay [1] was 78% (active); in assay [4], 93% (active). Also, the figures for the inhibition in assay [2] and in assay [3] were 8% and -4%, respectively. Also, the outcome in assay [5], in assay [6], in assay [7] and in assay [8] was inactive.
`Oc1[nH]c2ccccc2c1N=NC(=S)N1CCOCC1`: the growth inhibition was 75% (active) in assay [1] and 95% (active) in assay [4]. In addition, the inhibition in assay [2] is 51% (active); in assay [3], 6%. The outcome in assay [5], in assay [6], in assay [7] and in assay [8] was inactive.
On to `c1ccn2c(Sc3ncnc4sccc34)ncc2c1`, for which the growth inhibition in assay [1] and in assay [4] was 100% (active) throughout. Moreover, the inhibition in assay [2] is -14%; in assay [3] it was 2%. The outcome in assay [5], in assay [6], in assay [7] and in assay [8] was inactive.
`CCCCCCN1CCN(Cc2cccc(NC(=O)c3cc4ccccc4o3)c2)CC1`: the growth inhibition in assay [1] is 83% (active); in assay [4], 93% (active). Also, the results for the inhibition in assay [2] and in assay [3] were 20% and 3%, respectively. Further, the result in assay [5], in assay [6], in assay [7] and in assay [8] was inactive.
Take `COc1ccc(CN2CCCC(C(=O)c3ccc(C(F)(F)F)cc3)C2)c(O)c1` (stereo not given): the growth inhibition in assay [1] is 88% (active); in assay [4] it was 98% (active). Also, the inhibition was -2% in assay [2] and -3% in assay [3]. The result in assay [5], in assay [6], in assay [7] and in assay [8] was inactive.
As to `Cc1cccc2[nH]c(-c3ccc(-c4cccc(CNCC5CCCO5)c4)cc3)nc12` (stereo not given), the growth inhibition is 50% (active) in assay [1] and 101% (active) in assay [4]. For the same compound, the inhibition in assay [2] was 18%; in assay [3], -5%. The result in assay [5], in assay [6], in assay [7] and in assay [8] was inactive.
As to `CCNc1cc(C(=O)N[C@@H](Cc2ccccc2)[C@H](O)CNC2(C)CCCCC2)cc(N2CCCCS2(=O)=O)c1`, the growth inhibition in assay [1] was 98% (active); in assay [4] it was 100% (active). Besides, the inhibition in assay [2] was 13%; in assay [3], 2%. The outcome in assay [5], in assay [6], in assay [7] and in assay [8] was inactive.
Regarding `CCNc1cc(C)nc(Nc2ccc(NC(=O)c3ccccc3)cc2)n1`, the growth inhibition is 63% (active) in assay [1] and 102% (active) in assay [4]. Also, the inhibition in assay [2] was 41%; in assay [3], -1%. In addition, the outcome in assay [5], in assay [6], in assay [7] and in assay [8] was inactive.
Turning to `COc1ccc(Nc2nc(NCc3cccc(NS(C)(=O)=O)c3)cc(-c3ccc(OC)cc3)n2)cc1`, the growth inhibition in assay [1] is 5%; in assay [4], 84% (active). For the same compound, the inhibition in assay [2] is -7%; in assay [3] it was 5%. For the same compound, the result in assay [5], in assay [6], in assay [7] and in assay [8] was inactive.

The inhibition is the relative decrease from the control value, in per cent.
